The record followed here is PubChem BioAssay (NCATS).

Assay [1] is described as follows: AP1 Signaling Pathway (AID 357; active = well fitted curve in either direction with a large enough effect, not every such curve was filed as active; note: % is set by controls: 0 for no effect and ±100 for the full control effect). As to conditions: ME-180 (cervical carcinoma) AP-1-bla reporter, EGF-induced, beta-lactamase ratio, 5 h; at 17.2 µM (top of the series) unless noted. In short, it runs like this: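 Read-out was the 460nm/530nm emission ratio (excitation 405nm) after CCF4 loading for 2.5 hours at room temperature. Cells carried an AP-1-driven beta-lactamase reporter, were stimulated with EC50 EGF plus compound for 5 hours, and AC50 values came from titrations.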

In assay [2] the target is Cytochrome P450 1A2 (Homo sapiens) (UniProt P05177). The assay is described as follows: p450-cyp1a2 (AID 410; calls by dose curve;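 note: -100% = full effect of reference inhibitor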). In outline:
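Human CYP1A2 (20nM) demethylated Luciferin-ME at its Km (100uM) in 100mM KPO4. After 10 min compound preincubation, NADPH regeneration ran the reaction 60 min at room temperature. Luciferin was read by luminescence, normalized to 57 uM furafylline.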

The nature of assay [3]: NFAT Signaling Pathway (AID 444; active = well fitted curve in either direction with a large enough effect, not every such curve was filed as active;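 note: carbachol stimulus at about its EC50 of 1 µM final; % is set by controls: 0 for no effect and ±100 for the full control effect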). The note with it: Jurkat NFAT-bla M1, carbachol, beta-lactamase ratio, 5 h; at 17.2 µM (top of the series) unless noted. In short, it runs like this:
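Read-out: CCF4 FRET ratio (460 nm/530 nm) after 1 h RT dye loading, used for %activity and AC50 from titration series. Cells: Jurkat NFAT-β-lactamase/M1 line, treated with compound plus 1 uM carbachol for 5 h, 37 °C.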

Assay [4] deals with Mitogen-activated protein kinase 10 (Mus musculus) (UniProt Q61831). The assay is described as follows: JNK3 AlphaScreen Assay (AID 530; active = well fitted curve in either direction with a large enough effect, not every such curve was filed as active;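 note: kinase came from lysate of stimulated human HepG2 cells; signal reports phosphorylation of biotinylated GST-cJun 1-79 at Ser73 with 10 µM ATP; % is set by controls: 0 for no effect and ±100 for the full control effect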). In short, it runs like this:
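Room-temperature AlphaScreen kinase assay; pre-activated HepG2 lysate as JNK3 source, biotin-GST-cJun(1-79) substrate, 10 uM ATP, compound 15 min preincubation.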

Assay [5] concerns the target 3',5'-cyclic-AMP phosphodiesterase 4B (Homo sapiens) (UniProt Q07343). The assay is described as follows: qHTS Assay for Inhibitors of PDE-IV (AID 607; active = well fitted activation curve with a large enough effect in the main read-out, with a control signal flat, not every such curve was filed as active; note: % of control where 0% means no effect). In short, it runs like this:
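Live HEK293 cells with a modified cyclic nucleotide-gated (CNG) channel report intracellular cAMP via membrane-potential dye fluorescence (ex 535/em 590 nm). Endogenous PDE-IV was targeted. Compounds were tested at up to 22.9 uM final; RO 20-1724 100 uM served as control.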

Assay [6] in a line: qHTS Assay for Identification of Small Molecule Antagonists for NFkB Signaling Pathway (AID 895; active = well fitted inhibition curve with a large enough effect in the signal ratio, with a control signal flat, not every such curve was filed as active; the % refers to the signal ratio; note: % is set by controls: 0 for no effect and ±100 for the full control effect). In outline:
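Beta-lactamase reporter read-out (460 and 530 nm emission ratio, 405 nm excitation, 2 hrs substrate loading RT) after 5 hr stimulation with 10 pM TNF alpha in compound-treated NFkB-bla ME-180 cells in low-serum medium.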
(In qHTS, concentration-response curves come from the screen itself.)

Assay [7] is described as follows: qHTS Assay for Identification of Small Molecule Agonists for Thrombopoietin (TPO) Signaling Pathway (AID 917). Note: % is set by controls: 0 for no effect and ±100 for the full control effect. In short, it runs like this:
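We measured Glycoprotein IIb promoter–luciferase output in IL-3-starved Ba/F3 murine cells expressing the human TPO receptor after 24 hrs at 37 C with compounds and 26 pM TPO.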

Assay [8] concerns the target Pyruvate kinase (Leishmania mexicana) (UniProt Q27686). As to the kind of experiment: qHTS Validation Assay for Inhibitors of Leishmania Mexicana Pyruvate Kinase (AID 945).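 Note: 0% = DMSO only neutral control wells.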 In outline:
(§1)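 Luminescent ATP detection (PKLight) after a 1 h room-temperature reaction of 0.2 nM LmPYK E451W mutant with 0.5 mM PEP and 0.1 mM ADP at pH 7.2. Activity is normalized to DMSO-only control wells.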

The target in assay [9] is Pyruvate kinase PKM (Homo sapiens) (UniProt P14618). The assay is described as follows: qHTS Assay for Activators of Human Muscle Pyruvate Kinase (AID 954; active = well fitted curve in the direction sought with a large enough effect, not every such curve was filed as active;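 note: 0% = uninhibited enzyme and -100% = no enzyme or full thiadiazolimine inhibition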). In outline: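 Enzyme was run at intermediate activity so both inhibitors and activators could be detected. ATP formed from ADP and PEP by 0.1 nM human PKM2 during a 1 h room-temperature incubation was quantified by coupled luciferase luminescence.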

Assay [10] addresses Alpha-galactosidase (Coffea arabica) (UniProt Q42656). As to the kind of experiment: Counterscreen for Glucocerebrosidase Inhibitors: qHTS Assay for Coffee Bean alpha-Galactosidase at pH 4.5 (AID 957).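 Note: plate controls were enzyme alone for no effect and no enzyme for full effect.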 In outline:
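Green coffee bean enzyme (2 nM final) was incubated with compounds (0.7 nM to 77 uM) and 4-methylumbelliferyl alpha-D-galactopyranoside (80 uM final) in 50 mM citric acid, 0.005% Tween-20, pH 4.5, 20 min at room temperature; AC50 from Hill fits.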

Assay [11] concerns the target Alpha-galactosidase A (Homo sapiens) (UniProt P06280). As to the kind of experiment: Counterscreen for Glucocerebrosidase Inhibitors: qHTS Assay for Human alpha-Galactosidase at pH 4.5 (AID 992). Note: 0% is about no effect. In short, it runs like this: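 Read-out is 4-methylumbelliferone fluorescence (365 nm excitation, 440 nm emission) after a pH 10 NaOH/glycine stop. Reactions held 2 nM enzyme and 80 uM substrate at pH 4.5 for 20 min at room temperature.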
A general note: A counterscreen serves to expose hits that act by an unwanted route or on another target.

In assay [12] the target is alpha-glucosidase (Oryza sativa, rice) (UniProt Q653V4). The assay is described as follows: Counterscreen for Glucocerebrosidase Inhibitors: qHTS Assay for Rice alpha-Glucosidase at pH 5.0 (AID 997).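 Note: 0% = full activity with enzyme and -100% = basal without enzyme.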 In outline:
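Rice alpha-glucosidase (4 nM final) with 400 uM 4-methylumbelliferyl-alpha-D-glucopyranoside in citrate buffer pH 5.0, 20 min at room temperature, stopped at pH 10; fluorescence 365/440 nm, compounds 0.7 nM–77 uM, AC50 from Hill fits.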

Assay [13] deals with Alpha-galactosidase (Coffea arabica) (UniProt Q42656). The assay is described as follows: Counterscreen for Glucocerebrosidase Inhibitors: qHTS Assay for Coffee Bean alpha-Galactosidase at pH 5.9 (AID 998).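 Note: plate controls were uninhibited enzyme for no effect and no-enzyme basal signal for full effect.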 In short, it runs like this:
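Compounds were titrated from 0.7 nM to 77 uM against green coffee bean alpha-galactosidase (2 nM) using 80 uM fluorogenic 4-methylumbelliferyl substrate. After 20 min at room temperature, reactions were stopped at pH 10 and read by fluorescence.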

A short description of assay [14]: Stat Signaling Pathway (AID 446; active = well fitted curve in either direction with a large enough effect, not every such curve was filed as active). In short, it runs like this:
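IL-6/STAT signaling read in ME-180 cells via an SIE beta-lactamase reporter. Stimulus was 40 pM IL-6 (its AC50) for 5 hrs, so both activation and inhibition register.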

Assay [15] has as its target Glucocorticoid receptor (Homo sapiens) (UniProt P04150). The assay is described as follows: GR-GFP Redistribution (AID 450;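 active = compounds whose dose series gives a full or clear partial fitted curve of increased nuclear translocation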; note: potency is the fitted concentration of half-maximal effect). The note with it: U2OS GR-GFP nuclear translocation, laser cytometry, 2 h.
The target is the same in assay [16]. As to the kind of experiment: GR-EFC Redistribution (AID 451; calls by dose curve; note: potency is the fitted concentration of half-maximal effect). As to conditions: CHO-K1 GR-EFC translocation, beta-gal luminescence, 2 h. In outline: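 Translocation of GR-ED fusion to nuclear EA restores b-gal, read by luminescence after 1 h room-temperature detection. Engineered CHO-K1 biosensor cells, 1,000/well, exposed 2 h at 37 C to titrations up to 46 uM final.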

The target in assay [17] is Guanine nucleotide-binding protein G(i) subunit alpha-1 (Homo sapiens) (UniProt P63096). As to the kind of experiment: qHTS Assay for Inhibitors of RGS12 GoLoco Motif Activity (Green Fluorophore) (AID 879). Note: potency is the fitted concentration of half-maximal effect. In short, it runs like this: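 Fluorescence polarization assay: 50 nM Gαi1 with 10 nM FITC-labeled RGS12 GoLoco peptide in 10 mM Tris pH 7.5, 150 mM NaCl, 0.1 mM GDP, 0.05% NP40, 10 min at room temperature with compound.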

Assay [18] concerns the target Muscarinic acetylcholine receptor M1 (Rattus norvegicus) (UniProt P08482). As to the kind of experiment: qHTS Assay for Antagonists of Acetylcholine Muscarinic M1 Receptor: Kinetic Measurement of Intracellular Calcium Response (AID 943).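 For activity change, negative = inhibition: Fluo-4 calcium signal as peak divided by basal fluorescence over 4 min.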 Note: nearly all actives have a fitted effect of over 75% in size. Note: potency is the fitted concentration of half-maximal effect. In short, it runs like this:
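CHO cells stably expressing rat M1 were loaded with no-wash Fluo-4 dye for 1 h at 37C, pre-incubated 10 min with compound, then challenged with EC80 carbachol (100 nM final); kinetic calcium read 4 min, peak/basal ratio.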

The target is the same in assay [19]. As to the kind of experiment: qHTS Assay for Antagonists of Acetylcholine Muscarinic M1 Receptor: Measurement of IP-One Response (AID 944). Note: nearly all actives have a fitted effect of over 75% in size. Note: potency is the fitted concentration of half-maximal effect. In short, it runs like this:
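CHO cells expressing rat M1 receptor, recovered overnight, were pre-incubated 10 min with compound, then stimulated 30 min with carbachol at EC80 (200 nM) in LiCl-containing buffer, pH 7.4. IP1 accumulation was read by HTRF (620/665 nm).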

The target in assay [20] is Cytochrome P450 3A4 (Homo sapiens) (UniProt P08684). As to the kind of experiment: qHTS Assay for Activators of Cytochrome P450 3A4 (AID 885). Note: nearly all actives have a fitted effect of over 65% in size. In outline: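 Quantitative HTS format: compounds preincubated with 20nM human CYP3A4 and Luciferin-PPXE substrate at KM, reaction started by NADPH regeneration, stopped after 60 min, luciferase luminescence read 20 min later.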

Assay [21] is described as follows: qHTS Assay for Identification of Small Molecule Antagonists for Thrombopoietin (TPO) Signaling Pathway (AID 918). Note: potency is the fitted concentration of half-maximal effect; nearly all actives have a fitted effect of over 60% in size. As to conditions: TPO-dependent cell signaling reporter, antagonist mode. In outline: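 Murine Ba/F3 cells stably expressing human TPO receptor and a Glycoprotein IIb promoter–luciferase reporter were IL-3-starved overnight, treated with compounds plus TPO (26 pM final, its EC50) for 24 hrs at 37 C, then read by luminescence.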

Assay [22] has as its target Pyruvate kinase PKM (Homo sapiens) (UniProt P14618). As to the kind of experiment: qHTS Assay for Inhibitors of Human Muscle Pyruvate Kinase (AID 958). In short, it runs like this:
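A coupled luminescent readout tracked ATP made from ADP by purified PKM2. Final conditions included 0.1 nM enzyme, PEP and ADP at 0.5 and 0.1 mM, pH 7.2 imidazole buffer with BSA, and a one-hour room-temperature reaction.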

The target in assay [23] is Pyruvate kinase (Leishmania mexicana) (UniProt Q27686). The assay is described as follows: qHTS Validation Assay for Activators of Leishmania Mexicana Pyruvate Kinase (AID 959). In short, it runs like this:
as §1

The target in assay [24] is Cytochrome P450 2C9 (Homo sapiens) (UniProt P11712). The assay is described as follows: qHTS Assay for Inhibitors and Substrates of Cytochrome P450 2C9 (AID 883). Note: % is set by controls: 0 for no effect and ±100 for the full control effect; nearly all actives have a fitted effect of over 60% in size. In short, it runs like this: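 Turnover of Luciferin-H (100uM, KM) by 10nM human CYP2C9 was measured over 60 min at 37C with NADPH regeneration; inhibitors and some substrates reduce luminescence. Data normalized to sulphaphenazole 57uM.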

Assay [25] addresses Cytochrome P450 2D6 (Homo sapiens) (UniProt P10635). The assay is described as follows: qHTS Assay for Inhibitors and Substrates of Cytochrome P450 2D6 (AID 891). Note: potency is the fitted concentration of half-maximal effect; nearly all actives have a fitted effect of over 60% in size. In outline: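 Human CYP2D6 (5 nM) with 30 uM Luciferin-ME EGE (at Km) in 100 mM KPO4, compound preincubated 10 min, then NADPH regeneration system for 60 min at room temperature. Luciferin read by luminescence; normalized to 1.43 uM quinidine.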

A number with no mark means an inactive call. Records with an inconclusive call do not appear. The source made the active and inactive calls. Unless noted, calls come from the whole dose curve; as a rule, active = well fitted curve in the direction sought with a large enough effect; inconclusive = small, poorly fitted or top-dose-only effect, or another doubt; inactive = no such curve, though single readings can be large; an effect the other way counts as inactive or inconclusive.

Chain of Alpha-galactosidase A (Homo sapiens) (P06280 whole entry, looked up): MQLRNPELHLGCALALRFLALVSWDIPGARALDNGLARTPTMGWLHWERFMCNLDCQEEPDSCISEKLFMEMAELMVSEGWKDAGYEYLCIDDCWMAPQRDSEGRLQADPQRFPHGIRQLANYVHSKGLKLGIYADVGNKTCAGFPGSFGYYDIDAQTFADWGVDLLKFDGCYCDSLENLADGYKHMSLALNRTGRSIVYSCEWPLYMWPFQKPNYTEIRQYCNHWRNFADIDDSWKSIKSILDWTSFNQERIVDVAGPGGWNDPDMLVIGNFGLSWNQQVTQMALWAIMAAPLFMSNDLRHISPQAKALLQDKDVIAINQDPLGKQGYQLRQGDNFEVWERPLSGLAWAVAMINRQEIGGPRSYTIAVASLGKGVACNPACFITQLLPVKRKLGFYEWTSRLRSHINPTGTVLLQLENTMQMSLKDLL
Chain of 3',5'-cyclic-AMP phosphodiesterase 4B (Homo sapiens) (Q07343 whole entry, looked up): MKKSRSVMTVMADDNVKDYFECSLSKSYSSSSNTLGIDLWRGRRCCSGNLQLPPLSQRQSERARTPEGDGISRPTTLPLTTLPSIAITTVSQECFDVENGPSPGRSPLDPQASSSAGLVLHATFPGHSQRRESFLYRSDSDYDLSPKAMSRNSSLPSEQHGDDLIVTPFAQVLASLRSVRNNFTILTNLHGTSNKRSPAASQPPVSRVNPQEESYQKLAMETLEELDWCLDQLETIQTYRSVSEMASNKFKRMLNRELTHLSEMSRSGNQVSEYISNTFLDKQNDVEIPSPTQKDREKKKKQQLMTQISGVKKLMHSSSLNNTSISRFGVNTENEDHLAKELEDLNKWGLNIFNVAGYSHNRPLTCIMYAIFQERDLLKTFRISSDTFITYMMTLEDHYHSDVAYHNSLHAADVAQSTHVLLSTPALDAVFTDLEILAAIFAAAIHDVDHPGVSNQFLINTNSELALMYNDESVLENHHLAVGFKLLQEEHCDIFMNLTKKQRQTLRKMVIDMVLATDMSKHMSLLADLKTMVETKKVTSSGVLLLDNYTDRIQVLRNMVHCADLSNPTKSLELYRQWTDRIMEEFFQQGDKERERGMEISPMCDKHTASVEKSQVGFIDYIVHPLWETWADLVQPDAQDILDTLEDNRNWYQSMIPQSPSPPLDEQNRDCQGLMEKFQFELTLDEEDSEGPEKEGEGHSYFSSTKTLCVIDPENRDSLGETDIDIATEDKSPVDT
Chain of Muscarinic acetylcholine receptor M1 (Rattus norvegicus) (P08482 whole entry, looked up): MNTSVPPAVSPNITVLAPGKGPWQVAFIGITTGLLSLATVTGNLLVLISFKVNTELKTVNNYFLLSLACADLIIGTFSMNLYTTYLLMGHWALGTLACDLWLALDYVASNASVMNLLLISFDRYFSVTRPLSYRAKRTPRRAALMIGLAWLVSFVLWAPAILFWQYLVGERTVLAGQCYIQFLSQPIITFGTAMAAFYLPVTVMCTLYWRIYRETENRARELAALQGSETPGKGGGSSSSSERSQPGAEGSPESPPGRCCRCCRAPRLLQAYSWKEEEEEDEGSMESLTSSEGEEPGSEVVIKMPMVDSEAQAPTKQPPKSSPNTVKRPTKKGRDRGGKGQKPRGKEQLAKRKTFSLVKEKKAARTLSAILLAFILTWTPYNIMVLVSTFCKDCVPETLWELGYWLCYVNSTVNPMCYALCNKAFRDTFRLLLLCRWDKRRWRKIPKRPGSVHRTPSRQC
Chain of Glucocorticoid receptor (Homo sapiens) (P04150 whole entry, looked up, the tested form may be a part): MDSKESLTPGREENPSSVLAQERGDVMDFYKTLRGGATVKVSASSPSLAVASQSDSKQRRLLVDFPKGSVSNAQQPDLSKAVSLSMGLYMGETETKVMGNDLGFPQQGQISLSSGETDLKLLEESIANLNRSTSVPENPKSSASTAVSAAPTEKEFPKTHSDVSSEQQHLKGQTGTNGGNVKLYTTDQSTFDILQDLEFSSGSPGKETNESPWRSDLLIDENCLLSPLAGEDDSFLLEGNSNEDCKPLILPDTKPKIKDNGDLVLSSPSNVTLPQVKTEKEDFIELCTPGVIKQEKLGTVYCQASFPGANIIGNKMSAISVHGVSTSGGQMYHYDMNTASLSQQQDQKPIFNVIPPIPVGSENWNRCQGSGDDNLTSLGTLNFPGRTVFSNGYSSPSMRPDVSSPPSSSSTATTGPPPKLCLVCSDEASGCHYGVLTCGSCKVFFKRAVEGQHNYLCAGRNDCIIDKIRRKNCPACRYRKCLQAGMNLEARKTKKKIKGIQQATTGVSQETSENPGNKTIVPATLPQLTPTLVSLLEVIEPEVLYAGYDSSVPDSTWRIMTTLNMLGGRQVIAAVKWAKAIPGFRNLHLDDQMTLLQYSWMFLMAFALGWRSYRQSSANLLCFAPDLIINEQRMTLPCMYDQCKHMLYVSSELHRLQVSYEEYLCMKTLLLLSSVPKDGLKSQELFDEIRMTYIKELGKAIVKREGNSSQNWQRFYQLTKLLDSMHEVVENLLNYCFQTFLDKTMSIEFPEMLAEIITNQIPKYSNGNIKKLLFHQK
Chain of Pyruvate kinase (Leishmania mexicana) (Q27686 2-499 E452W): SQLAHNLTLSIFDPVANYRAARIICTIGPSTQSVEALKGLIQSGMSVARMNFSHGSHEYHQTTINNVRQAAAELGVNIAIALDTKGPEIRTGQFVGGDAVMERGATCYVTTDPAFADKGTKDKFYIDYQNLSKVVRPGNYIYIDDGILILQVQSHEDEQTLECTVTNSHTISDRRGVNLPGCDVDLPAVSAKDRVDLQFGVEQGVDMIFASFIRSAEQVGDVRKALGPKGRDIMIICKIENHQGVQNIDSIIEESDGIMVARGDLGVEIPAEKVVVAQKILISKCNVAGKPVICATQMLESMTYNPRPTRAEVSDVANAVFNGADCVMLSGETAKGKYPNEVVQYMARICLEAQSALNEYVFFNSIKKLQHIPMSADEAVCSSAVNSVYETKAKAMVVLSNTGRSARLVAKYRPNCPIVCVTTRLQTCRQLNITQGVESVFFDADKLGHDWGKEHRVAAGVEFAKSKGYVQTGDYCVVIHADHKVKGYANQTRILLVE
Chain of Pyruvate kinase PKM (Homo sapiens) (P14618 whole entry, looked up): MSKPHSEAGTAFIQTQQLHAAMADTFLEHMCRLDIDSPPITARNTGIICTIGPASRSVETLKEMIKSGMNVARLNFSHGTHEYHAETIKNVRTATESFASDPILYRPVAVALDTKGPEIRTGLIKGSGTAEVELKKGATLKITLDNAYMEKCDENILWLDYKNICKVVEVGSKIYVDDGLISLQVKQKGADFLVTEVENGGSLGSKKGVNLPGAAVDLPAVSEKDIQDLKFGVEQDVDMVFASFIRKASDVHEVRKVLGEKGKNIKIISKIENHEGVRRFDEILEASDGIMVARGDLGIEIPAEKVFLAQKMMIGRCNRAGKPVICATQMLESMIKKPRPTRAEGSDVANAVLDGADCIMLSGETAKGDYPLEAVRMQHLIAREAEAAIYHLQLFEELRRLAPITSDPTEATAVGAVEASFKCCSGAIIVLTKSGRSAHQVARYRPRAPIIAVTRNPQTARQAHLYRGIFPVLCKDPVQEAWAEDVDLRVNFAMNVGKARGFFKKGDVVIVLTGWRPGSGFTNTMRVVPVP
Chain of Alpha-galactosidase (Coffea arabica) (Q42656 whole entry, looked up): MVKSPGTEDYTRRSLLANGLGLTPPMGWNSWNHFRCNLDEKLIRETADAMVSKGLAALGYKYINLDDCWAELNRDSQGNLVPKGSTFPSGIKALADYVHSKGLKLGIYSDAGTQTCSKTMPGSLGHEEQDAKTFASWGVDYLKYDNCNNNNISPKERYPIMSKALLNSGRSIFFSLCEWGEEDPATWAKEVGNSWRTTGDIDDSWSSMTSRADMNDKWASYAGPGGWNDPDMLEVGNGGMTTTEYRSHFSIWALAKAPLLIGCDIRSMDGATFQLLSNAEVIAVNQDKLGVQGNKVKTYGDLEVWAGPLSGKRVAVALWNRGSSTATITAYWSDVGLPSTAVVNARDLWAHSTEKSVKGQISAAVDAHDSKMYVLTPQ
Chain of Cytochrome P450 1A2 (Homo sapiens) (P05177 whole entry, looked up): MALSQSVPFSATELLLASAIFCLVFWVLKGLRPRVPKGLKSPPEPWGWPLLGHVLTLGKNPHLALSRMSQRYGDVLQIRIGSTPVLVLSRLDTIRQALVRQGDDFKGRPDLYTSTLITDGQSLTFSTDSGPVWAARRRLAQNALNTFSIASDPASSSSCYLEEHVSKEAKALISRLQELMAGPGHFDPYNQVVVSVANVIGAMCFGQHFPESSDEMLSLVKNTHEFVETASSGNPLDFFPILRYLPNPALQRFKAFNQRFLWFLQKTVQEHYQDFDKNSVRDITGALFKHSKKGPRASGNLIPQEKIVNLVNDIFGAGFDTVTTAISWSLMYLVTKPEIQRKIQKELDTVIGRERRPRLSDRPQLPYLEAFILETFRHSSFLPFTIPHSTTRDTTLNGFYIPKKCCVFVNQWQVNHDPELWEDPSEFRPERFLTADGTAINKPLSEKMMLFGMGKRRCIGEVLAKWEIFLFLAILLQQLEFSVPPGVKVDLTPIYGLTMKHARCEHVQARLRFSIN
Chain of Guanine nucleotide-binding protein G(i) subunit alpha-1 (Homo sapiens) (P63096 whole entry, looked up): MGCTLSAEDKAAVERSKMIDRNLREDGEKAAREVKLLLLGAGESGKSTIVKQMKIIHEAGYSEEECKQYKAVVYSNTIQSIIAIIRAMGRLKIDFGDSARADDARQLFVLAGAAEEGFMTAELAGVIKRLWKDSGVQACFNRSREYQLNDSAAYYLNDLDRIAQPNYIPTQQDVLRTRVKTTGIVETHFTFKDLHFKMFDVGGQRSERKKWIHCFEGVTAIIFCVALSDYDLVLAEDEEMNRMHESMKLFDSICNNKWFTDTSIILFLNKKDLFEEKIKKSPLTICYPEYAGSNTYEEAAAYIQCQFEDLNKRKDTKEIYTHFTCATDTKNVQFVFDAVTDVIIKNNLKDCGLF

For `CC[C@H](CO)NC(=O)[C@@H]1C=C2c3cccc4c3c(cn4C)C[C@@H]2N(C)C1`, the activity change, negative = inhibition in assay [1] was -3.22% [at 38 µM]; in assay [3] it was -10.9% [at 38 µM]. For the same compound, the Potency entry in assay [2], in [6] and in assay [8] was “inactive” in each case. Besides, the outcome in assay [4], in [5], in [7], in assay [9], in assay [10] and in assay [11] was inactive. The compound was classed as inactive in assay [12] and in [13].
Regarding `CCN1C[C@]2(C)CC[C@@H](O)[C@]34[C@@H]5CC6[C@@H](OC)C[C@@](O)([C@H]5[C@@H]6O)[C@@H](C[C@@H]23)[C@H]14`, the activity change, negative = inhibition was 5.54% [at 38 µM] in [1] and 6.29% [at 38 µM] in assay [3]. Also, the Potency result in [2], in assay [17], in assay [6], in [18], in assay [19] and in assay [8] was “inactive” throughout. The compound was classed as inactive in assay [14], in [5], in assay [7], in assay [9], in assay [10] and in [11]. Also, the compound was called inactive in [12] and in [13]. Besides, the Potency in [15] and in assay [16] was above 46 µM each time.
Regarding `O=C1NC(=O)C(C/C=C/c2ccccc2)C(=O)N1`, the activity change, negative = inhibition in [1] was 9.27%; in assay [3], -11.1%. The result in assay [14] was inactive. The Potency in assay [15] was above 20.6 µM.
For `NC(N)=Nc1ccc2[nH]c3c(c2c1)C[C@]1(O)[C@@H]2Cc4ccc(O)c5c4[C@]1(CCN2CC1CC1)[C@H]3O5`, in assay [1], the activity change, negative = inhibition was -18.3% [at 38 µM]. Also, the Potency result in assay [2] and in assay [20] was “inactive” each time. The result in assay [14], in assay [4], in [5], in assay [9], in assay [10] and in assay [23] was inactive. Moreover, the call in [11], in assay [12] and in [13] was inactive. Besides, the Potency was above 46 µM in [15]; above 46 µM in [16]; 25.1 µM (active) in assay [17]; 12.6 µM (active) in [21]; 3.55 µM (active) in assay [18]; 7.94 µM (active) in assay [19]. The Potency in assay [22] was 10 µM (active).
For the compound `CCN(CC)C(=O)N[C@H]1C[C@H]2c3cccc4[nH]cc(c34)C[C@@H]2N(C)C1`, the activity change, negative = inhibition in assay [1] was 9.81% [at 38 µM]; in assay [3], 3.16% [at 38 µM]. Also, the Potency entry in assay [2], in assay [24], in [20], in assay [6], in assay [18] and in assay [8] was “inactive” each time. For the same compound, the outcome in assay [14], in assay [4], in assay [5], in assay [7], in assay [9] and in assay [10] was inactive. Moreover, the compound was classed as inactive in assay [11], in assay [12] and in assay [13]. For the same compound, the Potency in assay [25] is 0.0398 µM (active).
